Screens deposited in PubChem BioAssay by National Center for Advancing Translational Sciences (NCATS).
Only some compounds are listed: those with a hit (about 6.9% of all), similar ones and a draw of the others.
PLK1 PBD inh: PLK1 (human) polo-box domain binding inhibition; Plk1 PBD binding of FITC phosphopeptide, fluorescence polarization; 360,000 compounds, 2.8% hits; P53350; Potency, µM, for inactives: max response, negative = inhibition, hits mostly inhibitors; note: series mostly up to about 57 µM; % is set by controls: 0 for no effect and ±100 for the full control effect; nearly all actives have a fitted effect of over 65% in size
BAZ2B block: inhibitors of human BAZ2B bromodomain. Q9UIF8. AlphaScreen BAZ2B-H3K14Ac peptide displacement. Potency, µM (series often up to 114 µM), for inactives: top-dose activity change, negative = inhibition, most hits filed as inhibitors. 360,000 compounds, 4.4% hits. AID 504333; note: % is set by controls: 0 for no effect and ±100 for the full control effect; nearly all actives have a fitted effect of over 60% in size
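BAZ2B (50 nM) with biotin-H3(5-23)K14Ac peptide (50 nM) in PBS pH 7.4, 0.01% Tween-20, preformed 30 min, then compound 30 min at room temperature; top concentration 110uM. AlphaScreen streptavidin donor/nickel chelate acceptor beads (10 ug/mL final), 20 min dark, signal read.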
JMJD2A Tudor: inhibitors of human JMJD2A Tudor domain; O75164; AlphaScreen JMJD2A-Tudor / H3K4me3 peptide binding; Potency, µM (doses to about 114 µM), for inactives: at the highest dose activity change, negative = inhibition, most hits filed as inhibitors; 390,000 compounds, 4.4% hits; note: % is set by controls: 0 for no effect and ±100 for the full control effect; nearly all actives have a fitted effect of over 50% in size
HP1b chromo inh: HP1-beta chromodomain-methylated histone interaction inhibition. P83916. AlphaScreen HP1-beta / biotin-H3K9me3 peptide binding. Potency, µM (series often up to 114 µM), for inactives: top-dose activity change, negative = inhibition, hits mostly inhibitors. 390,000 compounds, 0.56% hits. AID 540317; note: nearly all actives have a fitted effect of over 70% in size
Target sequence (P83916 whole entry, looked up): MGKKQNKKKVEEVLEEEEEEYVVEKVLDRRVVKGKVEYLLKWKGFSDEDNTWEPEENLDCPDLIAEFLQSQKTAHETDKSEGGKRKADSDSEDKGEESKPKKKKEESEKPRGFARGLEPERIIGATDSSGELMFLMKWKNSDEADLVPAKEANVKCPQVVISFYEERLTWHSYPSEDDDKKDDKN
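AlphaScreen: HP1-beta (50 nM) preformed 30 min with biotin-H3(1-18)K9me3 peptide (50 nM) in PBS pH 7.4, 0.01% Tween-20. Compound added for 30 min at RT, then streptavidin donor/nickel chelate acceptor beads (10 ug/mL) for 30 min.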
VDR inh: blocks the human vitamin D receptor; P11473; VDR-SRC2-3 peptide fluorescence polarization, 2 h; Potency, µM, for the others: max response, negative = inhibition, hits mostly inhibitors; 400,000 compounds, 0.93% hits; AID 504847; note: % is set by controls: 0 for no effect and ±100 for the full control effect
Target sequence (P11473 whole entry, looked up): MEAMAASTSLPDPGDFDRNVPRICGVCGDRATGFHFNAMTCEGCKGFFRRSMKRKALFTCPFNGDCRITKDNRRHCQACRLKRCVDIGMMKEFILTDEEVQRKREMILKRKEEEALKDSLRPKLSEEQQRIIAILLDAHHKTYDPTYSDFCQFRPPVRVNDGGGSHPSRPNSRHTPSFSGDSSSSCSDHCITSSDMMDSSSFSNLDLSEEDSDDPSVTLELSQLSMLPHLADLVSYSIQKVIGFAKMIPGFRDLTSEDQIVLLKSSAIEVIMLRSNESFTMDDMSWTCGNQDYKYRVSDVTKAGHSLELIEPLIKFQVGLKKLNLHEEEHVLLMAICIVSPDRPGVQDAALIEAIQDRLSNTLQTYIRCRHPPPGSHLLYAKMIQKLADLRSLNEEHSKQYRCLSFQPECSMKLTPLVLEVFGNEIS
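VDR–SRC2-3 interaction, FP format. Cmpds 23 nl via pintool, brief spin, 2 h ambient incubation.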
L3MBTL1 inh: inhibitors of human L3MBTL1; Potency, µM (doses to about 57.1 µM), for inactives: at the highest dose activity, negative = inhibition, actives largely listed as inhibitors; Q9Y468; AID 485360; 230,000 compounds, 0.66% hits; AlphaScreen L3MBTL1–H3K9me1 peptide binding; note: % is set by controls: 0 for no effect and ±100 for the full control effect; nearly all actives have a fitted effect of over 60% in size
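First, the protein-peptide complex forms for 30 min at room temperature (L3MBTL1 50 nM, biotinylated H3K9me1 peptide 75 nM). Next, compounds are pin-transferred and incubated 30 min. Finally, AlphaScreen beads are added and read after 30 min.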
Starred values were filed as active, the others as inactive; u = inconclusive; x = not tested or not shown; ! = not active in a repeat; [ ] = another dose, or the depositor's remark. Calls come from the whole dose curve; as a rule, active = well fitted curve in the direction sought with a large enough effect; inconclusive = small, poorly fitted or top-dose-only effect, or another doubt; inactive = no such curve, though single readings can be large; an effect the other way counts as inactive or inconclusive. Potency is the fitted concentration of half-maximal effect.

SMILES | PLK1 PBD inh | BAZ2B block | JMJD2A Tudor | HP1b chromo inh | VDR inh | L3MBTL1 inh
O=C(Nc1ccccc1)c1cc(-c2ccccc2Cl)no1 | 3.8µM* | 5% | 28µM* | -2% | u | 5%
O=C(CN(C1CCCCC1)C1CCCCC1)N1CCc2ccccc2C1 | -8% | 45µM* | 6.3µM* | -53% | -6% | x
CC(=O)Nc1ncc([N+](=O)[O-])s1 | x | x | x | x | 10% | x
Cn1cccc1/C=C1/SC(=S)N(CC(=O)O)C1=O | 39% | -33% | -24% | 9% | -6% | x
Cc1cc(NC(=O)CSC2=NS(=O)(=O)c3ccccc3N2)no1 | -5% | -9% | -9% | 15% | 17% | 7%
O=C(OCC#CCSc1nnc(-c2cccc3ccccc23)o1)c1ccc(Br)cc1 | x | 22% | 38% | 85% | -5% | 26%
CN(CCC#N)C(=O)COC(=O)c1ccc2c(=O)n3c(nc2c1)CCC3 | 3% | -2% | -17% | 32% | -12% | u
Cn1nnc(NC(=S)NC(=O)Cc2ccccc2)n1 | -16% | 35µM* | 22µM* | 79µM* | -8% | 9%
Cc1cccc(/C=N/n2c(-c3cc(-c4ccccc4)n[nH]3)n[nH]c2=S)c1 | -25% | -39% | 79µM* | u | -3% | -19%
CCOC(=O)c1csc(NC(=O)c2cc3ccccc3o2)n1 | -3% | 0% | -11% | 37% | -5% | 6%
CCOC(=O)c1c(C)n(C)c2cc([N+](=O)[O-])c(O)c([N+](=O)[O-])c12 | 21µM* | u | u | -16% | -13% | -12%
COCCn1nnnc1C(c1ccccc1)N1CCN(Cc2ccc3c(c2)OCO3)CC1 (stereo not drawn) | -11% | u | -13% | 25% | 5% | -1%
C/C(=N\N=C1\NC(=O)C(Cc2ccccc2)S1)c1ccccc1 (stereo not drawn) | 30µM* | u | 63µM* | u | 7% | -6%
COc1ccc(-c2csc(Nc3ccc(S(N)(=O)=O)cc3)n2)cc1OC | 8.4µM* | u | u | -15% | -11% | x
CN(C)CC/C=C1\c2ccccc2COc2ccc(CC(=O)O)cc21 | x | x | x | x | 0% | x
O=C1NCCN1c1ncc([N+](=O)[O-])s1 | 13% | 6% | -9% | 16% | -10% | 13%
COC(=O)c1ccc(/C=C/C(=O)c2cccc(OC)c2)cc1 | -18% | -7% | -10% | 12%[57 µM] | 22µM* | -11%
Cc1ccccc1S(=O)(=O)c1c(C)cc(-c2ccccc2)[nH]c1=O | -4% | 7% | 7% | 16% | -7% | 2%
CCCCCCCCCCCCCCCCCCNC(=O)OCC(COP(=O)([O-])OCC[n+]1ccsc1)OC (stereo not drawn) | x | x | x | x | -6% | x
O=C(OCc1ccc(F)cc1Cl)c1ccccn1 | -2% | -38% | -8% | 30% | -13% | u
O=C(O)[C@@H]1CSCN1 | x | x | x | x | 13% | x
c1ccc(-c2nc(N3CCCCCC3)c3ccccc3n2)nc1 | -5% | 50µM* | u | 36% | 3% | u
Cc1ccc(-c2csc(=Nc3cccnc3)n2CCCn2ccnc2)cc1C | -18% | 13µM* | u | u | 0% | u
CC(C)(C)C1CCc2c(sc(NC(=O)Cn3nnc(-c4cccc(C(F)(F)F)c4)n3)c2C#N)C1 (stereo not drawn) | x | -15% | -17% | 11% | -2% | x
O=C(NC(=S)N1CCCc2ccccc21)c1ccc(Cl)cc1 | 27µM* | -10% | u | -7% | u | -11%
SMILES | PLK1 PBD inh | BAZ2B block | JMJD2A Tudor | HP1b chromo inh | VDR inh | L3MBTL1 inh
CCCCN(Cc1ccccc1)C(=O)CN(C)S(=O)(=O)c1ccc2c(c1)c(=O)n(C)c(=O)n2C | x | -6% | -10% | 71% | 11% | x
COc1cccc(/C=C2\N=C(C3CCCCC3)OC2=O)c1OC | -26% | 127% | 88% | 217% | 32µM* | x
COc1cccc(C(=O)C2CCCN(C/C=C/c3ccccc3OC)C2)c1 (stereo not drawn) | -5% | -33% | u | 15% | -16% | -23%
CN1CCc2c(sc3c2c(=O)n(-c2ccccc2)c2nnc(SCc4ccccc4)n32)C1 | u | -20% | 89µM* | 23% | -26% | x
O=C1CCc2cc(S(=O)(=O)Nc3ccncc3)ccc2N1 | x | x | -24% | x | x | x
COc1ccc(-c2ccc3c(c2)O[C@H](CN(C)C(=O)Nc2ccccc2F)[C@@H](C)CN([C@H](C)CO)S3(=O)=O)cc1 | -30% | x | x | x | x | x
O=S(=O)(c1ccc2c(c1)OCCO2)N1CCN(S(=O)(=O)c2cccc(Cl)c2F)CC1 | x | x | -15% | x | x | x
Cc1cc(NC(=O)Cc2ccsc2)ccc1Br | -5% | 8% | -4% | 48% | -17% | x
CCOC(=O)c1c(NC(=O)c2noc3c2CC(C(C)(C)C)CC3)sc2c1CCCC2 (stereo not drawn) | x | -2% | 79µM* | u | u | x
CCOc1ccc(NC(=O)c2c(NC(=O)c3ccccc3Br)sc3c2CCC(C)C3)cc1 (stereo not drawn) | x | 0% | -30% | -20% | 40µM* | x
Cn1c(=O)c(=O)n(C)c2cc(S(=O)(=O)NCc3ccc(Cl)cc3)ccc21 | 11µM* | 19% | u | 17% | u | x
CCN1CCN(CCNC(=O)c2ccc3c(c2)N(Cc2ccc(F)cc2)C(=O)/C(=C/c2ccccc2)S3)CC1 | 7% | 40µM* | u | u | -3% | x
CSC1=NC(C)(C)C=C(/C=C/c2ccc(Cl)cc2)N1 | u | u | u | u | 32µM* | -11%
NC(=O)C1CCN(c2nc(-c3ccc4ccccc4c3)cs2)CC1 | x | -12% | u | -11% | -28% | -12%
O=c1[nH]c(=O)n(-c2ccccc2)c2c1C(C(F)(F)F)(C(F)(F)F)N=C(C1CCCCC1)N2 | u | -2% | 89µM* | 4% | u | 1%
NC(=O)c1c(NC(=O)c2noc3c2CCCC3)sc2c1CCCC2 | x | -5% | 79µM* | u | 50µM* | x
CCC(C)(C)NC(=O)c1ccc(Sc2nncn2C)c([N+](=O)[O-])c1 | -30% | 1% | u | 7% | -7% | 10%
CN(CC(=O)Nc1cccc(F)c1)C(=O)c1ccccc1Cc1ccccc1 | -1% | -4% | -27% | -2% | 16% | -8%
c1csc(CNc2ncnc3ccc(-c4ccoc4)cc23)c1 | x | -8% | -15% | 38% | 32µM*! | 3%
COc1cccc(N2CCN(C(=O)c3cccc(N4C(=O)NC5CC4(C)Oc4c(OC)cccc45)c3)CC2)c1 (stereo not drawn) | -5% | -26% | -24% | 47% | -4% | x
CCN(CC)CCNC(=O)CCCCn1c(=S)[nH]c2c([nH]c3ccc(OC)cc32)c1=O | 0% | u | 4µM* | u | 22% | -1%
Cc1cccc(CSc2ncc(Cl)c(C(=O)Nc3sc4c(c3C(N)=O)CCCC4)n2)c1 | x | -2% | 2% | 36% | 3% | x
